Test results published in PubChem BioAssay (EPA / NIEHS).
Activity calls are given as the source filed them. How the source made its calls: active means hit-call score of the fitted dose curve at least 0.9, where 1 is the maximum; inactive means score below 0.9.

These compounds were tested against Hepatocyte nuclear factor 3-beta (Homo sapiens) (UniProt Q9Y261) (assay: ATG_FoxA2_CIS: Attagene CIS-FACTORIAL HepG2 Assay for human Forkhead box A2 (FOXA2) (AID 2282942)). Conditions: HepG2 cis-reporter transcription factor activity, 24 h; actives raise or lower the signal.
Sequence of Hepatocyte nuclear factor 3-beta (Homo sapiens) (Q9Y261 whole entry, looked up): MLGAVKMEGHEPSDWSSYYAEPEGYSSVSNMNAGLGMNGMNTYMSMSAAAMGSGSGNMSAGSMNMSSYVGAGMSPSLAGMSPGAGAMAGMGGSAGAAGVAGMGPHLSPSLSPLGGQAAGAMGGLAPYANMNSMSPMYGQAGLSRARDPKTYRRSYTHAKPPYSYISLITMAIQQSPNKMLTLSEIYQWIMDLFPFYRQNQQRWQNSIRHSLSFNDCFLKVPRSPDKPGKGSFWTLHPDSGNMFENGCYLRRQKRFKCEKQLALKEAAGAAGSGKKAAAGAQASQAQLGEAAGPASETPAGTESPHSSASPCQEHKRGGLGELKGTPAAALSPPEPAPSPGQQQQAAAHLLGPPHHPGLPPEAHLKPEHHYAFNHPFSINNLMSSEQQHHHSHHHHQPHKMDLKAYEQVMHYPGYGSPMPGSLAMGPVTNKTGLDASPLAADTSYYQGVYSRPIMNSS
Procedure: ATG_CIS is a cell-based, multiplexed-readout assay that uses HepG2, a human liver cell line, with measurements taken at 24 hours after chemical dosing in a 24-well plate.ATG_FoxA2_CIS is one of 52 assay component(s) measured or calculated from the ATG_CIS assay. It is designed to make measurements of mRNA induction, a form of inducible reporter, as detected with fluorescence intensity signals by Reverse transcription polymerase chain reaction (RT-PCR) and Capillary electrophoresis technology.Data from the assay component ATG_FoxA2_CIS was analyzed into 1 assay endpoint. This assay endpoint, ATG_FoxA2_CIS, was analyzed with bidirectional fitting relative to DMSO as the negative control and baseline of activity. Using a type of inducible reporter, measures of mRNA for gain or loss-of-signal activity can be used to understand the reporter gene at the transcription factor-level as they relate to the gene FOXA2. Furthermore, this assay endpoint can be referred to as a primary readout, because this assay has produced multiple assay endpoints where this one serves a reporter gene function. To generalize the intended target to other relatable targets, this assay endpoint is annotated to the dna binding intended target family, where the subfamily is forkhead box protein.
Human liver HepG2 cells are transiently transfected with multiple reporter transcription units (MRTUs) in 6-well plates using FuGene 6 reagent (Roche; 3 ml FuGene/1 mg DNA). The MRTU constructs are regulated by a cis-regulating element (promoter). […] A major difference between the CIS and TRANS system is that in CIS activities of endogenous TFs are measured, whereas the TRANS assay evaluates changes in activities of exogenous, chimeric NR-Gal4 proteins. […] At the end of 24 hour incubation, total RNA was isolated using TriZol reagent (Invitrogen). The isolated RNA is then reverse-transcribed using oligo(dT) primer and Mo-MLV reverse transcriptase (Invitrogen) with DNAse I (Ambion) treatment for 30 min. The one-tenth of the produced cDNA was amplified by PCR using Taq DNA polymerase (Invitrogen) and two reporter sequence-specific primers. The PCR products were fluorescently labeled by primer extension with 6-arboxyfluorescein (6-FAM) 5'-labeled reporter sequence-specific primer (2 min at 95 C, 20 s at 68 C and 10 min at 72 C) and these products were digested with 5U of HpaI (New England Biolabs) for 2h at 37 C. The fragments were purified using Qiaquick PCR columns (Qiagen), analyzed on an ABI 3130xL genetic analyzer (Applied Biosystems) with peak positions identified by using a set of X-rhodamine (ROX)-labeled MapMarker1000 molecular weight standards (BioVentures). The raw capillary electrophoresis data was processed using Attagraph software (Attagene).
OCC(F)(F)OC(F)(F)C(F)(F)OC(F)(F)C(F)(F)OC(F)(F)F was tested, and the outcome was “inactive”.
O=P(Oc1ccccc1)(Oc1ccccc1)Oc1ccccc1 was tested, and the outcome was “inactive”.
For CCOS(=O)(=O)OCC, the outcome was “inactive”.
For CSC(C)(C)C=NO, the outcome was “inactive”.
In the case of COC(N)=O, the outcome is reported as “inactive”.
With [N-]=[N+]=[N-] the outcome was “inactive”.
CC(O)C#N (stereo not given) was tested, and the outcome was “inactive”.
In the case of ClC(Cl)c1ccccc1, the outcome is reported as “inactive”.
In the case of CCCCc1ccccc1, the outcome is reported as “inactive”.
With c1nc[nH]n1 the outcome was “inactive”.
For O=P1(N(CCCl)CCCl)NCCCO1 (stereo not given), the outcome was “inactive”.
In the case of CC(C)(C)c1ccc(O)cc1, the outcome is reported as “inactive”.
In the case of c1ccc2c(c1)Nc1ccccc1S2, the outcome is reported as “inactive”.
In the case of COP(=O)(O)OC, the outcome is reported as “inactive”.
With FC(F)(F)C(F)(C(F)(F)F)C(F)(F)C(F)(F)CC1CO1 (stereo not given) the outcome was “inactive”.
In the case of ClC(Cl)=C(c1ccc(Cl)cc1)c1ccccc1Cl, the outcome is reported as “inactive”.
With CC1=C(C(=O)Nc2ccccc2)S(=O)(=O)CCO1 the outcome was “inactive”.
With CCOP(=S)(NC(C)C)Oc1ccccc1C(=O)OC(C)C (stereo not given) the outcome was “inactive”.
c1ccc2c(c1)sc1ccccc12 was tested, and the outcome was “inactive”.
In the case of CCCCOCC1CO1 (stereo not given), the outcome is reported as “inactive”.
With CCOC(=O)c1ccccc1N the outcome was “inactive”.
With COCCOCCO the outcome was “inactive”.
In the case of CC(C)(C)c1ccccc1OP(=O)(Oc1ccccc1)Oc1ccccc1, the outcome is reported as “inactive”.
In the case of Nc1ccc(Cl)cc1, the outcome is reported as “inactive”.
In the case of O=NN1CCCC1, the outcome is reported as “inactive”.
In the case of CCOP(=S)(OCC)SCS(=O)(=O)CC, the outcome is reported as “inactive”.
With CC(Cl)CN(C)C (stereo not given) the outcome was “inactive”.
For Nc1ccc([N+](=O)[O-])cc1Cl, the outcome was “inactive”.
In the case of Oc1ccc(I)cc1, the outcome is reported as “inactive”.
c1ccc(OP(Oc2ccccc2)Oc2ccccc2)cc1 was tested, and the outcome was “inactive”.
For O=C(O)C(F)(F)C(F)(F)C(=O)O, the outcome was “inactive”.
With CCCCOCCOP(=O)(OCCOCCCC)OCCOCCCC the outcome was “inactive”.
In the case of CCOc1ccc(C(C)(C)COCc2cccc(Oc3ccccc3)c2)cc1, the outcome is reported as “inactive”.
For O=C(CBr)OCc1ccccc1, the outcome was “inactive”.
C/C(=N\NC(=O)Nc1cc(F)cc(F)c1)c1ncccc1C(=O)O was tested, and the outcome was “inactive”.
In the case of Cc1ccc(C(=O)Cl)cc1, the outcome is reported as “inactive”.
In the case of Cc1ccc(O)cc1C, the outcome is reported as “inactive”.
Nc1ccc2ccccc2c1 was tested, and the outcome was “inactive”.
For NNC(N)=S, the outcome was “inactive”.
For COC(=O)C(F)(F)C(F)(F)OC(F)(C(F)(F)F)C(F)(F)OC(F)=C(F)F (stereo not given), the outcome was “inactive”.
